Screening results (PubChem)
An excerpt weighted towards active compounds, which were near 18% of everything screened.
KAT2A inh – GCN5L2 (KAT2A) acetyltransferase inhibition; GCN5L2 HAT assay, ThioGlo1 CoA-SH fluorescence; AID 504327; hit rate 0.21% among 390,000; Q92830; Potency, µM (series often up to 58.9 µM), for inactives: at the top dose activity change, negative = inhibition, actives largely listed as inhibitors
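Preincubate 20nM GCN5L2 with compound 15 min, RT → add 50uM ThioGlo1 + 75uM H3(1-25) + 70uM acetyl-CoA → read fluorescence 0 and 20 min. Primary qHTS; fluorescent artifacts likely.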
TDP1 inh – TDP1 (human) enzyme inhibition; Q9NUW8; recombinant TDP1, AlphaScreen DNA substrate cleavage; hit rate 0.28% among 350,000; AID 485290; Potency, µM (series often up to 130 µM), for inactives: top-dose activity change, negative = inhibition, usual class: inhibitors; note: nearly all actives have a fitted effect of over 40% in size
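Recombinant E. coli-expressed Tdp1 (1 nM) preincubated with compound 15 min at RT, then 5'-biotin/3'-phosphotyrosine-FITC DNA substrate (15 nM) added for 5 min. AlphaScreen beads (10 ug/ml) added, 10 min RT; tyrosine-FITC cleavage read as signal loss.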
DT40 TDP1 CPT – DT40-hTDP1 cell growth loss with CPT; chicken DT40 Tdp1-/-;hTDP1 cells + 20 nM CPT, ATP luminescence, 48 h; Potency, µM (highest dose often 46.2 µM), without a hit: at the top dose activity change, negative = growth inhibition, usual class: inhibitors; hit rate 12% among 420,000; AID 686979; note: nearly all actives have a fitted effect of over 55% in size
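Chicken DT40 Tdp1-/- cells complemented with human TDP1, 400 cells/well, exposed to compounds plus 20 nM camptothecin for at least 48 h at 37 C; viability read as ATP content by CellTiter-Glo luminescence.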
PLK1 PBD inh – blocks phosphopeptide binding to human PLK1 polo-box domain. P53350. Plk1 PBD binding of FITC phosphopeptide, fluorescence polarization. Potency, µM, inactives show max response, negative = inhibition, hits mostly inhibitors. hit rate 2.8% among 360,000. AID 720504; note: series mostly up to about 57 µM; nearly all actives have a fitted effect of over 65% in size
DT40 TDP1 no CPT – qHTS for Inhibitors of human tyrosyl-DNA phosphodiesterase 1 (TDP1): qHTS in cells in absence of CPT. Potency, µM (titrated, usually from 46.2 µM), without a hit: at the top dose activity change, negative = growth inhibition, actives largely listed as inhibitors. DT40 Tdp1-/- hTDP1 cells, no CPT, ATP luminescence, 48 h. hit rate 15% among 420,000; note: nearly all actives have a fitted effect of over 55% in size
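No-CPT arm: Tdp1-/-;hTDP1 DT40 cells (400/well) plus compounds, incubated ≥48 hr at 37 °C. Readout CellTiter-Glo luminescence.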
VDR inh – inhibitors of human vitamin D receptor. VDR-SRC2-3 peptide fluorescence polarization, 2 h. Potency, µM, for the others: max response, negative = inhibition, hits mostly inhibitors. P11473. hit rate 0.93% among 400,000. AID 504847
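FP read-out; VDR + SRC2-3 coactivator peptide; 23 nl compound by pintool; 2 h RT incubation; reagents held at 4 deg C, protected from light.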
* marks the source's active call; other numbers are inactive results; ? = inconclusive; nt = not tested or not shown; [ ] = another dose, or the depositor's remark. Calls come from the whole dose curve; as a rule, active = well fitted curve in the direction sought with a large enough effect; inconclusive = small, poorly fitted or top-dose-only effect, or another doubt; inactive = no such curve, though single readings can be large; an effect the other way counts as inactive or inconclusive. % is set by controls: 0 for no effect and ±100 for the full control effect; potency is the fitted concentration of half-maximal effect.

SMILES	KAT2A inh	TDP1 inh	DT40 TDP1 CPT	PLK1 PBD inh	DT40 TDP1 no CPT	VDR inh
OC1=C(O)c2nc3cc(F)ccc3nc21	-7%	nt	5%	21µM*	-1%	-7%
COc1cccc(C(=O)Nc2cc(C)nn2-c2ccccc2)c1OC	-6%	nt	?	-1%	23µM*	15%
COc1ccc(Cn2nnnc2C(c2ccccn2)N2CCN(c3ccc(O)cc3)CC2)cc1 (stereo unspecified)	nt	nt	-27%	nt	?	-4%
O=C(CSc1nnc(-c2cccnc2)o1)N1CCCCC1	-5%	9%	-10%	-12%	-24%	-19%
Cn1c(=O)n(C)c2cc([N+](=O)[O-])c(N3CCN(C(=O)c4ccccc4Cl)CC3)cc21	-3%	5%	21µM*	-1%	16µM*	-5%
COc1ccc(CSc2cccc3cccnc23)cc1[N+](=O)[O-]	-5%	5%	?	-25%	16µM*	-24%
O=[N+]([O-])c1ccc(Nc2nc(N3CCOCC3)nc(N3CCOCC3)n2)cc1	nt	nt	?	3%	?	-7%
CC(NC(=O)C1CCOCC1)c1nnc2n1CCN(Cc1cc3c(cc1Cl)OCO3)CC2 (stereo unspecified)	nt	nt	2%	nt	-3%	nt
CCc1ccc(C(=O)c2cn(Cc3ccccc3)c3cc(OC)c(OC)cc3c2=O)cc1	-13%	8%	16µM*	nt	16µM*	13%
O=C(CNC(=O)c1nc[nH]c1C(=O)N1CCc2ccccc2C1)OCc1ccccc1	4%	nt	?	19µM*	-24%	79µM*
N#Cc1c[nH]n2c(NC3CCCC3)c(-c3ccc(Cl)cc3)nc12	-4%	11%	?	nt	16µM*	12%
Cc1ccc(S(=O)(=O)N2CC=C(C(=O)NC3CCCC3)CC2)cc1	-1%	6%	-24%	27µM*	7%	?
O=C(O)c1cccc(-n2cccc2/C=C2/NC(=O)N(c3ccc(Cl)cc3)C2=O)c1	8.9µM*	0.04µM*	-24%	4.7µM*	-9%	5%
Cc1ccc(N2C(=O)CSC23C(=O)N(CC(=O)NCc2ccccc2)c2ccccc23)cc1C (stereo unspecified)	-2%	6%	?	nt	?	-3%
CCN(CC)S(=O)(=O)c1cccc(C(=O)N[C@H](C(=O)NNC(=O)c2ccccc2)C(C)C)c1	-8%	-2%	-22%	5%	-21%	11%
COc1ccc(CN(C)Cc2cc(=O)n3ccsc3n2)c(OC)c1OC	-6%	9%	10%	-6%	-21%	2%
Cc1ccc(-n2cccc2/C=C2/C(=N)N3C(=NC2=O)SN=C3S(C)(=O)=O)cc1Cl	-18%	2%	0%	27µM*	-7%	?
CCCCn1c(N)c(N(CC(C)C)C(=O)C2CCN(S(=O)(=O)c3ccc(C)cc3C)CC2)c(=O)[nH]c1=O	0%	-3%	-11%	-9%	-6%	-3%
O=C(COC(=O)c1ccccc1SCC(=O)N1CCCC1)NCc1ccc(F)cc1	nt	nt	-3%	-19%	-24%	nt
CCCCCCCCCCCCCCCCCCCCCCO	45%	6%	6%	nt	1%	19%
O=c1cc(-c2ccccc2[N+](=O)[O-])oc2ccccc12	-1%	-4%	16µM*	-5%	23µM*	-4%
COc1cccc([C@@H]2Oc3ccc(Br)cc3C(=O)[C@H]2OC(=O)N[C@H]2CCCc3ccccc32)c1	nt	2%	nt	nt	nt	5%
CCN(CC)CCN(C(=O)Cn1nnc(-c2ccc(C)o2)n1)C(C(=O)NC(C)(C)C)c1cccs1 (stereo unspecified)	-5%	5%	4%	-3%	-26%	-3%
Cc1cccc(N2C(=O)CSC23C(=O)N(Cc2cccc(C(F)(F)F)c2)c2ccccc23)c1 (stereo unspecified)	-18%	1%	18µM*	nt	16µM*	7%
S=C(Nc1ccccc1)N1N=C(c2cccs2)CC1c1cccs1 (stereo unspecified)	-21%	nt	?	12µM*	?	79µM*
SMILES	KAT2A inh	TDP1 inh	DT40 TDP1 CPT	PLK1 PBD inh	DT40 TDP1 no CPT	VDR inh
COc1ccccc1NC(=O)Cn1c(=O)n(Cc2cccs2)c(=O)c2cccnc21	-6%	-2%	21µM*	nt	-77%	3%
CCCCCN(C(=O)CCC(=O)OCCOc1ccccc1)c1c(N)n(CCCC)c(=O)[nH]c1=O	-5%	-1%	6%	2%	-6%	-14%
CN1CCN(c2ncc3nc(-c4cc(F)cc(F)c4)c(=O)n(CCC#N)c3n2)CC1	25µM*	nt	?	nt	?	22µM*
Cc1c(-c2nsc(NC(=O)c3ccc(Cl)cc3)n2)nnn1-c1ccc(C(C)C)cc1	-4%	5%	10µM*	nt	9.2µM*	10%
O=[N+]([O-])c1ccc(N=Cc2ccc(Br)c([N+](=O)[O-])c2)cc1	-6%	8%	5.2µM*	?	5.2µM*	-21%
C/C(=N/N1CCN(Cc2cccc3ccccc23)CC1)c1ccco1	-2%	9%	4%	-6%	?	10%
COC(=O)c1ccccc1NC(=O)c1cc(C)nc2c1c(C)nn2-c1ccc(C)cc1	-21%	0%	0%	nt	-5%	1%
CN(C)c1ccc(NC(=S)c2ccc3ccccc3n2)cc1	?	12%	?	1.1µM*	?	?
COc1ccccc1/C=N/NC(=O)C(=O)Nc1ccccc1OC(F)(F)C(F)F	-7%	-1%	?	3%	?	-1%
CC(C)c1nc2oc3c(NCC4CCCO4)ncnc3c2c2c1COC(C)(C)C2 (stereo unspecified)	-3%	5%	?	-4%	15µM*	0%
COc1ccc2c(c1OC)C(=O)OC2Nc1nc(-c2cccc([N+](=O)[O-])c2)cs1 (stereo unspecified)	-12%	2%	2%	-16%	-1%	-18%
Cn1nc(-c2ccc(C(=O)Nc3cccc(Cl)c3)cc2)c2ccccc2c1=O	-3%	-1%	?	-9%	?	10%
COc1ccc(C(=O)N(CC2CCCO2)C(C(=O)NC2CCCC2)c2ccc(Cl)cc2)cc1OC (stereo unspecified)	2%	-3%	?	-2%	18µM*	-1%
COC(=O)c1sccc1S(=O)(=O)NCc1ccc(S(N)(=O)=O)cc1	-10%	0%	2%	-13%	-20%	-7%
Cc1ccc2c(c1)N(CC(=O)NCCC1=CCCCC1)C(=O)c1cccnc1O2	-6%	nt	-29%	-12%	?	-11%
Cc1cc(C)c(S(=O)(=O)c2cccc(Br)c2C)c(Cl)n1	-2%	nt	-21%	0%	1%	13%
O=C(Nc1nnc(-c2ccco2)o1)c1ccc(Cl)cc1	-7%	10%	?	-11%	13µM*	0%
CCn1c(C)nc2cc(C(=O)N/N=C(\C)c3ccccc3O)ccc21	-5%	0%	3.7µM*	-9%	2.9µM*	-13%
